Source: PubChem (National Center for Advancing Translational Sciences (NCATS))
NS1 inh: qHTS Assay for Inhibitors of Influenza NS1 Protein Function; hit rate 0.4% among 270,000; Potency, µM (series often up to 46.1 µM), for inactives: at the highest dose activity, positive = more growth; also: potency is read from the fitted curve at half-maximal effect; actives are rising curves; nearly all actives have a fitted effect of over 50% in size
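In this qHTS, NS1 from influenza A is expressed in budding yeast, where it slows growth. Cells are switched from glucose to 2% galactose medium (pH 6.0, -URA), treated with compound, and growth recovery is read at OD600.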
SARS PLpro yeast: qHTS of Yeast-based Assay for SARS-CoV PLP; S. cerevisiae expressing SARS-CoV PLpro, growth rescue; hit rate 0.19% among 330,000; Potency, µM (titrated, usually from 32.9 µM), for the others: at the highest dose activity, positive = growth rescue, most hits filed as activators; AID 485353, 2010; also: potency is read from the fitted curve at half-maximal effect; 0% is about no effect; nearly all actives have a fitted effect of over 55% in size
AMA1 RON2 block: qHTS for Inhibitors of AMA1-RON; Towards Development of Antimalarial Drug Lead: Primary Screen | Potency, µM (titrated, usually from 58.2 µM), for the others: at the top dose activity change, negative = inhibition, hits mostly inhibitors | Plasmodium falciparum AMA1 (3D7) - RON2 peptide interaction | hit rate 0.2% among 360,000 | AID 720542, 2013 | AlphaScreen AMA1-biotinylated RON2 peptide binding; active = well fitted inhibition curve with a large enough effect; inconclusive = small, poorly fitted or top-dose-only effect; inactive = no such curve, though single readings can be large or run the other way;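 also: potency is read from the fitted curve at half-maximal effect; 0% = vehicle wells and -100% = peptide control; nearly all actives have a fitted effect of over 45% in size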
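AMA1 (3D7) with his tag at 25 nM final met compounds first, then biotinylated RON2 peptide at 25 nM; detection used donor plus acceptor beads, 10 µg/mL apiece, read by AlphaScreen after 30 min at room temperature.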
NS1 inh valid: Assay for Inhibitors of Influenza NS1 Protein Function: Hit Validation; shares compounds with NS1 inh; influenza NS1 function cell assay, 15-point titration; activity change, negative = inhibition, % at 32.9 µM; 1,400 tested, under 10 active; AID 492980, 2010; also: 0% is about no effect
* = called active by the depositor. Most compounds without a hit are left out; they make up all but 0.65% or so of the library. Unless noted, calls follow the shape of the full dose curve.

For CC(=Nc1ccc(C)c(C)c1)C1=C(O)CCC1=O the results were NS1 inh -2.0%, SARS PLpro yeast -3.2% and AMA1 RON2 block -0.2%.
`Cc1cc(C)c(S(=O)(=O)N/N=C/c2ccc3c(c2)OCO3)c(C)c1` gave NS1 inh -59.8%, SARS PLpro yeast -10.1% and AMA1 RON2 block -0.8%.
Screening O=C1C(Cl)=C(Nc2ccc(S(=O)(=O)Nc3ccccn3)cc2)C(=O)c2ccccc21 returned NS1 inh -25.9%.
Cc1ccc(NC(=S)N2CCC(NC(=O)c3ccco3)CC2)cc1C was read as NS1 inh -4.3%, SARS PLpro yeast -5.1% and AMA1 RON2 block -1.6%.
For COc1ccc(/C=N/NC2=NS(=O)(=O)c3ccccc32)cc1 the results were NS1 inh 5.1%, SARS PLpro yeast 2.1% and AMA1 RON2 block 76.0%.
For CC(C)CC(=O)Nc1sc2c(c1C#N)CC(C)(C)NC2(C)C the results were NS1 inh 10µM*, SARS PLpro yeast -1.4%, AMA1 RON2 block -3.5% and NS1 inh valid -1.1.
Screening Cc1ccc(-n2nc3c(c2NC(=O)/C=C\c2ccc4c(c2)OCO4)CSC3)c(C)c1 returned NS1 inh 8.91µM*, SARS PLpro yeast 9.9%, AMA1 RON2 block -7.8% and NS1 inh valid 2.8.
`COCCNC(=O)c1ccc(Cn2c(=S)[nH]c3cc4c(cc3c2=O)OCO4)cc1` gave NS1 inh -18.5%, SARS PLpro yeast -1.4% and AMA1 RON2 block 21.0%.
Screening COc1ccc(-n2c3c(c(=O)[nH]c2=O)C(NS(=O)(=O)c2ccc(Cl)cc2)(C(F)(F)F)C(=O)N3)cc1 (configuration not stated) returned NS1 inh 3.0%, SARS PLpro yeast -2.8% and AMA1 RON2 block 1.2%.
Screening CC/C(=N\NC(=O)c1cc(C2CC2)[nH]n1)c1ccccc1 returned NS1 inh -0.1%, SARS PLpro yeast -19.3% and AMA1 RON2 block -6.5%.
`Cc1ccc(C)c(S(=O)(=O)Nc2ccccc2C(=O)Nc2ccc(S(=O)(=O)Nc3ncccn3)cc2)c1` gave NS1 inh 11.2µM*, SARS PLpro yeast -8.3%, AMA1 RON2 block 2.8% and NS1 inh valid 24.7.
`Cc1ccc(-n2nc3c(c2NC(=O)/C=C\c2ccc4c(c2)OCO4)CSC3)cc1` gave NS1 inh 15.8µM*, SARS PLpro yeast -13.9%, AMA1 RON2 block 9.5% and NS1 inh valid -16.4.
For COc1cc(/C=C2\C(=O)N(c3cccc(C(=O)O)c3)N=C2C)ccc1OCc1ccccc1 the results were AMA1 RON2 block 0.0%.
CN(C)c1ccccc1C(=O)c1ccccc1N(C)C was read as NS1 inh 8.91µM*, SARS PLpro yeast 1.2%, AMA1 RON2 block -19.5% and NS1 inh valid 5.1.
Screening COc1ccc(C)cc1NC(=O)NCc1ccco1 returned NS1 inh -0.5%, SARS PLpro yeast -0.9% and AMA1 RON2 block 6.7%.
For O=C(Nc1ccccc1)c1cccc(C(=O)Nc2ccccc2)n1 the results were NS1 inh 11.7%, SARS PLpro yeast 2.9% and AMA1 RON2 block 3.1%.
Screening O=C(c1ccc2oc(CCc3ccccc3)nc2c1)N1CCC(O)CC1 returned NS1 inh -6.5%, SARS PLpro yeast -5.9% and AMA1 RON2 block -8.5%.
`Cc1cc(C)cc(NC(=S)N2CCC(C(=O)c3ccc(F)cc3)CC2)c1` gave AMA1 RON2 block 4.9%.
`COc1cccc2c(=O)c(C(=O)NCc3cccs3)c[nH]c12` gave NS1 inh 1.41µM*, SARS PLpro yeast 2.1%, AMA1 RON2 block 55.8% and NS1 inh valid -4.1.
Screening Cc1noc(C)c1C(=O)OCC(=O)C12CC3CC(CC(C3)C1)C2 returned SARS PLpro yeast 0.6% and AMA1 RON2 block 3.9%.
For Cc1nn(-c2cc(N3CCOCC3)ccc2N)c(=O)c2ccccc12 the results were NS1 inh 14.1µM*, SARS PLpro yeast -6.4%, AMA1 RON2 block -7.9% and NS1 inh valid 12.7.
